According to PubChem BioAssay AID624330 (Southern Research Specialized Biocontainment Screening …, 2012):
In all, about 340,000 compounds went through this assay and about 2,100 (0.62%) were called active.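 How the source made its calls: active means first-screen hits whose inhibition reached a set limit at any dose in the follow-up dose series; inconclusive means inhibition above the set first-screen limit but never retested; inactive means the rest.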 The list is a sample of the results. Results with a measured potency or affinity are listed apart.

molecular target: Rac GTPase-activating protein 1 (Homo sapiens) (UniProt Q9H0H5); assay: blockers of MgcRacGAP-driven Rac1 GTP hydrolysis – biochemical, ADP Hunter fluorescence, primary and confirmatory, confirmation (AID 624330); details: MgcRacGAP-stimulated Rac1 GTP hydrolysis, at 30 µM, stronger effect = higher value, GST-tagged Rac1 F28L mutant substrate;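 further: fluorescence reports GDP produced by GAP-driven GTP hydrolysis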
Sequence (Q9H0H5 whole entry, looked up): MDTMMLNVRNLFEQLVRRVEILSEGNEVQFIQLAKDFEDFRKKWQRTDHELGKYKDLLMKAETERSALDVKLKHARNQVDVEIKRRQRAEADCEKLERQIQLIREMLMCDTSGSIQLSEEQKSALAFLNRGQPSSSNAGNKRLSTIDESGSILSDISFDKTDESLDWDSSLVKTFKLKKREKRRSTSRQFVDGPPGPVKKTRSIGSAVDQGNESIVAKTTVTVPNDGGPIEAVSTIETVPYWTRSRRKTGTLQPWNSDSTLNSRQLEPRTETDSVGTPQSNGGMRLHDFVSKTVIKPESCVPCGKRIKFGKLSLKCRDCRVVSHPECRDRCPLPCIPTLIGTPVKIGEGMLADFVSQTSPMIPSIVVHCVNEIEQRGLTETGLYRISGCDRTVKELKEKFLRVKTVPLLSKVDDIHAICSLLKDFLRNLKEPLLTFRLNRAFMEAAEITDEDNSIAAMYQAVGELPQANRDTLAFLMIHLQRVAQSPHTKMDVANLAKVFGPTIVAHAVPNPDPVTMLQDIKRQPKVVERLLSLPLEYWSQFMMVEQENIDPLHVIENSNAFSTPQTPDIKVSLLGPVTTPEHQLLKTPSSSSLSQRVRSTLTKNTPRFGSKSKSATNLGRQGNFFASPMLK

inhibition, inactive:
O=C(NC1=NCCS1)C1CC(=O)N(c2ccc(F)cc2)C1 (centres undefined) 3.19%
Cc1nc2c(ncn2-c2ccccc2)c(=O)n1NC(=O)CN1CCOCC1 6.81%
COc1ccc(/C=C/C(=O)c2ccc3c(c2)OCO3)cc1OC 0.8%
COc1cc(/C=C/C(=O)c2ccc3c(c2)OCO3)cc(OC)c1OC 9.6%
COc1ccc(C(CC(=O)N2CCCCC2)c2c(OC)cc(OC)c3c(-c4ccccc4)cc(=O)oc23)cc1 (centres undefined) 5.73%
COc1ccccc1N1CCN(C2CCCN(Cc3ccc(Cl)cc3)C2)CC1 (centres undefined) -6.75%
COc1ccc(Br)cc1C(C[N+](=O)[O-])c1c(N)n(C)c(=O)n(C)c1=O (centres undefined) 10.7%
Cc1ccc(C(C[N+](=O)[O-])c2c(N)n(C)c(=O)n(C)c2=O)cc1 (centres undefined) 5.58%
COc1ccc(/C=C2\N=C3CCCCCN3C2=O)cc1OC -1.04%
COc1ccc(/C=C2/N=C3CCCCCN3C2=O)cc1OC 3.87%
O=C1/C(=C/c2ccncc2)N=C2CCCCCN12 3.48%
COc1ccc(/C=C2/N=C3CCCCCN3C2=O)cc1 4.99%
COCCn1c(SCC(=O)c2cccc(OC)c2)nnc1-c1ccco1 13.4%
CC(=O)Nc1ccc(NS(=O)(=O)c2c(Cl)cccc2Cl)cc1 5.14%
Cc1cc(C)n2c(SCC(=O)N(CC(C)C)c3c(N)n(CC(C)C)c(=O)[nH]c3=O)nnc2n1 5.05%
O=C(O)CCC(=O)Nc1cccc(C(=O)c2ccccc2)c1 8.75%
OCc1ccccc1OCCCN1CCC(Cc2ccccc2)CC1 22.1%
COc1cccc(OC)c1OCCCN1CCC(Cc2ccccc2)CC1 28%
N#CC1(NC(=O)CSc2nnc(Cc3ccccc3)o2)CCCCC1 -4.91%
CC1CC(C)CN(C(=O)c2ccc(CSc3nc4ccncc4[nH]3)cc2)C1 (centres undefined) 4.54%
COc1ccc(N2CCN(C(CNC(C)=O)c3ccc4c(c3)OCO4)CC2)cc1 (centres undefined) 11.6%
COC(=O)NCC(c1ccc2c(c1)OCO2)N1CCN(c2ccccc2)CC1 (centres undefined) 6.79%
COc1ccc(C(CNC(=O)c2cc(C)oc2C)N2CCOCC2)cc1 (centres undefined) -3.27%
COc1ccc(N2CCN(C(CNC(=O)C(C)C)c3ccc4c(c3)OCO4)CC2)cc1 (centres undefined) 26.1%
COc1ccc(C(CNC(=O)c2cc(F)c(F)c(F)c2F)N2CCOCC2)cc1 (centres undefined) 5.28%
COc1ccc(C(=O)NCC(c2ccc3c(c2)OCO3)N2CCN(c3ccc(OC)cc3)CC2)cc1 (centres undefined) 7.8%
COc1cccc(CC(=O)OCC(=O)NC2(C#N)CCCCC2)c1 6.74%
COc1ccc(N2CC(C(=O)OCC(=O)NCc3ccccc3)CC2=O)cc1 (centres undefined) -1.54%
C=CCn1c(SCC(=O)c2ccc(O)c(O)c2)nnc1-c1ccccc1OC 19.4%
C=CCn1c(SCC(=O)c2ccc(O)c(O)c2)nnc1-c1ccc(C)cc1 24.7%
C=CCn1c(SCC(=O)O)nnc1-c1cccc(Cl)c1 -7.04%
C=CCn1c(SCC(=O)c2ccc(O)c(O)c2)nnc1-c1ccc(OC)cc1 8.3%
O=C(COc1ccccc1F)NCc1nc2ccccc2[nH]1 10.2%
N#Cc1ccc(Cl)cc1NC(=O)COC(=O)[C@H](CCC(N)=O)NC(=O)c1ccc(F)cc1 -1.8%
C[C@H](O)CNC(=O)c1[nH]cnc1C(=O)Nc1ccc(CNC(=O)OC(C)(C)C)cc1 13.6%
CC(=O)c1ccc(N2CCN(c3ccc(C(N)=O)cc3[N+](=O)[O-])CC2)cc1 6.37%
COc1ccc(N2CCN(c3ccc(C(=O)O)cc3[N+](=O)[O-])CC2)cc1 25.5%
COC(C[C@@H]1O[C@@H]1C(=O)COCc1ccccc1)OC 2.07%
O=C(NCCCn1ccnc1)c1cccc(S(=O)(=O)Nc2ccc(Br)cc2)c1 -2.05%
CNc1nc2c(c(=O)n(C)c(=O)n2C)n1CCCc1ccccc1 10.2%
Cn1c(=O)[nH]c(=O)c2c1nc(N)n2Cc1ccccc1 5.45%
CNc1nc2c(c(=O)[nH]c(=O)n2C)n1CCCc1ccccc1 16.1%
CSc1nc2c(c(=O)[nH]c(=O)n2C)n1CCCc1ccccc1 5.17%
CSc1nc2c(c(=O)[nH]c(=O)n2C)n1Cc1ccccc1 2.19%
Cn1c(=O)c2c(nc(Br)n2CCCc2ccccc2)n(C)c1=O 8.11%
COc1ccc(CCn2c(O)cc3nn(-c4nc5ccccc5s4)c(=O)c-3c2C)cc1 20.6%
Cc1ccc(C)c(S(=O)(=O)NCC(=O)NCc2ccco2)c1 1.96%
CC(C)Oc1ccc(C2NC(=O)c3ccccc3O2)cc1 (centres undefined) 4.5%
CC1CCCN(C(=O)C(=O)Nc2ccc3nc4n(c(=O)c3c2)CCCCC4)C1 (centres undefined) 7.24%
Cc1noc(NC(=O)c2cccc(Cl)c2Cl)c1C#N 6.81%
N#Cc1cccc(NC(=O)CSc2sc3c(O)cc(=O)[nH]c3c2C#N)c1 18.4%
NS(=O)(=O)c1ccc(NC(=O)CN2C(=O)CCC2=O)cc1 6.61%
CC1CN(C(=O)N2c3ccccc3Sc3ccccc32)C(C)CC1=O (centres undefined) 5.35%
O=C(CSc1ccccc1)NCC(c1ccco1)N1CCCCC1 (centres undefined) 3.84%
CN1OC[C@@H]2CN[C@H](c3ccc(-c4cccc(F)c4)cc3)C[C@@H]21 15.6%
Cc1nn2cc(-c3ccc(Cl)cc3)nc2s1 -6.27%
Cc1nn2cc(-c3ccc(-c4ccccc4)cc3)nc2s1 11.1%
CC(C)C(=O)N1CCN(c2ccc(NC(=O)c3ccc4c(c3)OCCO4)cc2)CC1 5.03%
Cc1nn(-c2ccccc2)c(Cl)c1/C=N/O 9.11%
Cc1nn(-c2ccccc2)c(C)c1/C=N/O 12.2%
Cc1ccc2nc(C)c(C(=O)N/N=C/c3ccco3)cc2c1 3.04%
CCN(C[C@H]1N[C@@](C)(C(=O)OC)[C@H]2C(=O)N(C)C(=O)[C@@H]12)C(=O)c1ccccc1 6.04%
CC(=O)N(C1=C(N2CCOCC2)C(=O)c2ccccc2C1=O)c1ccc(C(=O)O)cc1 -12.8%
CC(=O)N(C1=C(N)C(=O)c2ccccc2C1=O)c1ccccc1 9.97%
CSc1ccc(NC(=O)CSc2nc3[nH]c(=O)cc(O)c3s2)cc1 11.1%
COC(=O)[C@@H](N)Cc1ccc(O)c(O)c1 -7.99%
N[C@@H](Cc1ccc(O)c(O)c1)C(=O)O 6.56%
COc1ccc(N2CC(C(=O)Nc3ccc(N4CCOCC4)cc3)CC2=O)cc1 (centres undefined) 6.69%
CCOc1cc(C(c2c(C)[nH][nH]c2=O)c2c(C)[nH][nH]c2=O)ccc1OCc1ccc([N+](=O)[O-])cc1 -0.47%
Cc1ccccc1N(C(=O)c1csnn1)C(C(=O)NC1CCCCC1)c1ccncc1 (centres undefined) -1.41%
Cc1cc2nc(-c3ccccc3)cc(=O)n2[nH]1 14.4%
Cc1nc2nc(-c3ccccc3)cc(=O)n2[nH]1 4.54%
CC(C)C(=O)Nc1nnc(NC(=S)Nc2ccccc2)s1 1%
COc1cccc2[nH]c3c(Cl)ncnc3c12 5.53%
COc1ccccc1Nc1ncnc2nc[nH]c12 6.06%
CCOCCn1c(SC(C)C(C)=O)nc2c1c(=O)[nH]c(=O)n2C (centres undefined) 5.63%
CCOC(=O)c1c(C)oc2c(CN3CCN(C)CC3)c(Br)c(OC)c(O)c12 14.1%
COc1ccccc1N=Nc1c(C)noc1C 2.76%
COc1ccccc1N=Nc1c(C)n[nH]c1C 7.74%
COCCN(C(=O)CSc1nc2ccc(Cl)cc2[nH]1)c1c(N)n(Cc2ccccc2)c(=O)[nH]c1=O 10.9%
Cn1ncc(Cl)c1C(=O)N1CCN(c2cccc(Cl)c2)CC1 7.96%
CCN(c1ccccc1)S(=O)(=O)c1ccc(Cl)c(NC(=O)CN2CCN(C)CC2)c1 -0.66%
CCN(c1ccccc1)S(=O)(=O)c1ccc(Cl)c(NC(=O)CN2CCCCCC2)c1 29.2%
CCCCSCCCNC(=O)c1ccc(CS(=O)(=O)c2ccccc2OC)o1 5.81%
CC(C)Cn1c(-c2ccco2)n[nH]c1=S 26.8%
CC(C)Cn1c(-c2ccc(F)cc2)n[nH]c1=S 14.4%
CCOC(=O)C1=C(c2ccccc2)Nc2ncnn2C1c1ccc(O)cc1 (centres undefined) 5.08%
COc1ccc(C2CC(c3ccncc3)=NN2c2ccc(S(N)(=O)=O)cc2)cc1 (centres undefined) 9.08%
COc1ccc(N2C(=O)CSC2c2ccncc2)cc1 (centres undefined) 8.8%
Cc1ccnc(NC(=O)c2cccc(NC(=O)c3ccccc3C)c2)c1 11.1%
Clc1ccc(-c2ccc(C=Nc3ccc(N4CCOCC4)cc3)o2)cc1 25.6%
Clc1cccc(-c2ccc(C=Nc3ccc(N4CCOCC4)cc3)o2)c1 23.7%
O=C(CN1CCOCC1)N/N=C/c1ccc(-c2cccc(Cl)c2Cl)o1 7.09%
Clc1ccc(-c2ccc(C=Nc3ccc(N4CCOCC4)cc3)o2)c(Cl)c1 9.07%
